Assay [1] in a line: Quantitative High-Throughput drug screen in 47 multiple myeloma cell lines against the NCATS MIPE library collection: Karpas620_DSMZ cell viability assay (AID 1918959). Note: nearly all actives have a fitted effect of over 30% in size. Summed up:
(§1)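 CellTiter-Glo luminescence (ATP) after 48 h compound exposure, 37C/5% CO2; 500 cells/well; MIPE 4.0 approved/investigational drugs pinned in; DMSO = 100%, media only = 0% viability.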

A short description of assay [2]: Quantitative High-Throughput drug screen in 47 multiple myeloma cell lines against the NCATS MIPE library collection: KMM1_JCRB cell viability assay (AID 1918960). Note: nearly all actives have a fitted effect of over 30% in size. A digest of the protocol: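 Here, 48 h treatment with MIPE 4.0 agents at 37 °C preceded an ATP luminescence read. Plating density was 500 cells per well.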
Assay [3] can be described thus: Quantitative High-Throughput drug screen in 47 multiple myeloma cell lines against the NCATS MIPE library collection: KHM11_PLB cell viability assay (AID 1918962). Note: nearly all actives have a fitted effect of over 35% in size. Summed up:
as §1

Assay [4] can be described thus: Quantitative High-Throughput drug screen in 47 multiple myeloma cell lines against the NCATS MIPE library collection: JIM3_ECACC cell viability assay (AID 1918963; note: nearly all actives have a fitted effect of over 35% in size). Summed up: as §1
Assay [5] is described as follows: Quantitative High-Throughput drug screen in 47 multiple myeloma cell lines against the NCATS MIPE library collection: JIM1_ECACC cell viability assay (AID 1918964). A digest of the protocol: (§2)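 Primary qHTS used for cherry-picking: cells at 500/well, library compounds for 48 h (37C, 5% CO2), luminescent ATP assay.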
A short description of assay [6]: Quantitative High-Throughput drug screen in 47 multiple myeloma cell lines against the NCATS MIPE library collection: INA6_PLB cell viability assay (AID 1918965; note: nearly all actives have a fitted effect of over 55% in size). Summed up: (§3)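 Myeloma cells (500 per well) were exposed to MIPE 4.0 compounds by pin transfer and incubated 48 hours at 37C, 5% CO2. Viability was read as ATP by CellTiter-Glo luminescence, normalised to DMSO (100%) and media-only (0%) wells.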

Assay [7] can be described thus: Quantitative High-Throughput drug screen in 47 multiple myeloma cell lines against the NCATS MIPE library collection: JJN3_DSMZ cell viability assay (AID 1918966; note: nearly all actives have a fitted effect of over 50% in size). Summed up:
as §2

Assay [8] in a line: Quantitative High-Throughput drug screen in 47 multiple myeloma cell lines against the NCATS MIPE library collection: H1112_PLB cell viability assay (AID 1918967; note: nearly all actives have a fitted effect of over 30% in size). A digest of the protocol:
as §2

Assay [9] is described as follows: Quantitative High-Throughput drug screen in 47 multiple myeloma cell lines against the NCATS MIPE library collection: Karpas25_ECACC cell viability assay (AID 1918968; note: nearly all actives have a fitted effect of over 35% in size). Summed up:
as §2

The nature of assay [10]: Quantitative High-Throughput drug screen in 47 multiple myeloma cell lines against the NCATS MIPE library collection: KMS27_JCRB cell viability assay (AID 1918970). Note: nearly all actives have a fitted effect of over 30% in size. The following applies: KMS27 myeloma cells, CellTiter-Glo ATP viability, 48 h; viability (% of DMSO): at 45.8 µM (top of the series). Summed up: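 Each line is seeded at 500 cells per well and treated with library compounds for 48 hours under 37 °C, 5% CO2. CellTiter-Glo is then added for 5 min at room temperature before median relative luminescence is recorded.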

Assay [11] in a line: Quantitative High-Throughput drug screen in 47 multiple myeloma cell lines against the NCATS MIPE library collection: KMS12BM_JCRB cell viability assay (AID 1918971). Note: nearly all actives have a fitted effect of over 35% in size. A digest of the protocol:
(§4)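 Inhibition of cell viability is measured here. Each line was plated at 500 cells per well, treated with MIPE 4.0 drugs, kept 48 hours at 37C, then assayed for ATP content by CellTiter-Glo luminescence.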

The nature of assay [12]: Quantitative High-Throughput drug screen in 47 multiple myeloma cell lines against the NCATS MIPE library collection: KMS12PE_JCRB cell viability assay (AID 1918972). Note: nearly all actives have a fitted effect of over 30% in size. A digest of the protocol: as §3
The nature of assay [13]: Quantitative High-Throughput drug screen in 47 multiple myeloma cell lines against the NCATS MIPE library collection: KMS26_JCRB cell viability assay (AID 1918975). Note: nearly all actives have a fitted effect of over 45% in size. A digest of the protocol:
as §4

A short description of assay [14]: Quantitative High-Throughput drug screen in 47 multiple myeloma cell lines against the NCATS MIPE library collection: MMM1_PLB cell viability assay (AID 1918976). Note: nearly all actives have a fitted effect of over 35% in size. Summed up: (§5)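 Myeloma cells (500/well) treated with MIPE 4.0 compounds for 48 h at 37 °C, 5% CO2. Viability read as ATP via CellTiter-Glo luminescence after 5 min at RT; DMSO-only wells = 100%, media-only = 0% viability.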

A short description of assay [15]: Quantitative High-Throughput drug screen in 47 multiple myeloma cell lines against the NCATS MIPE library collection: MOLP8_DSMZ cell viability assay (AID 1918977). Note: nearly all actives have a fitted effect of over 45% in size. Summed up:
as §5

Assay [16] in a line: Quantitative High-Throughput drug screen in 47 multiple myeloma cell lines against the NCATS MIPE library collection: NCIH929_DSMZ cell viability assay (AID 1918978). Note: nearly all actives have a fitted effect of over 35% in size. Summed up:
as §5

The nature of assay [17]: Quantitative High-Throughput drug screen in 47 multiple myeloma cell lines against the NCATS MIPE library collection: Karpas417_ECACC cell viability assay (AID 1918961). The following applies: Karpas417 myeloma viability, CellTiter-Glo ATP luminescence, 48 h; viability (% of DMSO): at 45.8 µM (top of the series). Summed up: as §3
Assay [18] can be described thus: Quantitative High-Throughput drug screen in 47 multiple myeloma cell lines against the NCATS MIPE library collection: KMS20_JCRB cell viability assay (AID 1918973). Note: nearly all actives have a fitted effect of over 45% in size. Summed up: as §2
Assay [19] can be described thus: Quantitative High-Throughput drug screen in 47 multiple myeloma cell lines against the NCATS MIPE library collection: OCIMY1_PLB cell viability assay (AID 1918979). Note: nearly all actives have a fitted effect of over 35% in size. Summed up:
as §5

Inconclusive results are not listed. Active and inactive are the calls of the source. Calls come from the whole dose curve; as a rule, active = well fitted curve in the direction sought with a large enough effect; inconclusive = small, poorly fitted or top-dose-only effect, or another doubt; inactive = no such curve, though single readings can be large; an effect the other way counts as inactive or inconclusive.
Potency is the fitted concentration of half-maximal effect.

For the molecule `C=CC(=O)Nc1ccc2ncnc(Nc3ccc(OCc4cccc(F)c4)c(Cl)c3)c2c1`, the Potency in assay [1] is 0.0418 µM (active); in assay [2], 0.148 µM (active); in assay [3], 6.62 µM (active); in assay [4], 0.743 µM (active); in assay [5], 0.0418 µM (active); in assay [6] it was 0.662 µM (active). The Potency in [7] is 18.7 µM (active); in [8] it was 1.05 µM (active); in assay [9], 1.87 µM (active); in assay [11], 0.418 µM (active); in assay [12], 0.0743 µM (active); in [13], 9.35 µM (active). For the same molecule, the Potency in assay [14] is 18.7 µM (active); in [15] it was 6.62 µM (active); in assay [16] it was 4.18 µM (active). Moreover, the viability (% of DMSO) in [10] is 70.4% (active).

With `c1cc(N[C@@H]2CCNC2)nc(-c2cnc3ccc(-c4cn[nH]c4)cn23)c1`, the Potency in assay [1] was 10.5 µM (active); in assay [2] it was 8.33 µM (active); in [17] it was 4.69 µM (active); in [3] it was 3.32 µM (active); in assay [5] it was 4.18 µM (active); in assay [7] it was 5.9 µM (active). Also, the Potency is 11.8 µM (active) in [8]; 2.64 µM (active) in assay [10]; 16.6 µM (active) in [11]; 16.6 µM (active) in [12]; 11.8 µM (active) in [18]; 14.8 µM (active) in assay [13]. Also, the results for the Potency in [15] and in [16] were 2.96 µM (active) and 13.2 µM (active), respectively. For the same molecule, the Potency entry in assay [19] is “inactive”.

For the molecule `CCCNC(=O)[C@H]1O[C@H]1C(=O)N[C@H](C(=O)N1CCC[C@@H]1C(=O)OC)C(C)CC` (stereo not given in full), the Potency in assay [1] is 5.9 µM (active); in [2] it was 9.35 µM (active); in assay [17], 2.96 µM (active); in [3] it was 33.2 µM (active); in [4], 16.6 µM (active); in assay [10], 5.9 µM (active). In addition, the Potency in [11] was 5.26 µM (active); in assay [12] it was 6.62 µM (active); in [14], 16.6 µM (active); in [15], 2.64 µM (active); in [16] it was 4.69 µM (active); in assay [19], 5.9 µM (active).

As for `C=Cc1c(C)c2cc3nc(cc4[nH]c(cc5nc(cc1[nH]2)C(C)=C5CCC(=O)O)c(CCC(=O)OC)c4C)[C@@]1(C)C3=CC=C(C(=O)OC)[C@H]1C(=O)OC`, the Potency in assay [1] is 0.187 µM (active); in [2], 0.187 µM (active); in assay [3], 0.526 µM (active); in [4], 0.418 µM (active); in assay [5], 0.148 µM (active); in assay [6] it was 0.209 µM (active). For the same molecule, the Potency in [7] is 0.0296 µM (active); in assay [8], 0.235 µM (active); in [9], 0.132 µM (active); in assay [10] it was 0.132 µM (active); in assay [12], 0.187 µM (active); in assay [18], 0.148 µM (active). For the same molecule, the Potency was 0.743 µM (active) in assay [13]; 0.332 µM (active) in assay [14]; 2.09 µM (active) in assay [15]; 0.0833 µM (active) in assay [16]; 2.35 µM (active) in assay [19].

For the molecule `c1ccc(CNc2nc(NCc3ccccc3)c3ccccc3n2)cc1`, the Potency in assay [1] is 5.26 µM (active); in [2], 4.69 µM (active); in [3], 8.33 µM (active); in assay [4], 16.6 µM (active); in assay [5], 8.33 µM (active); in assay [6] it was 7.43 µM (active). The Potency in [7] is 23.5 µM (active); in assay [8] it was 11.8 µM (active); in assay [9], 5.9 µM (active); in assay [10], 5.9 µM (active); in [11], 29.6 µM (active); in [13] it was 26.4 µM (active). In addition, the values for the Potency in assay [14], in assay [15] and in assay [16] were 16.6 µM (active), 18.7 µM (active) and 8.33 µM (active), respectively.

For the origin of these results see PubChem BioAssay (NCATS).
